# Source: the supplement of paper PMC10338343
# ± gives the standard deviation.
# Test system: MILI (PIWIL2) piRISC loaded with L1MC piRNA (26 nt)
# Test: pre-steady-state target cleavage rate (min^-1); guide: L1MC piRNA 5'p-UAACUAAAUACUAUGCAAGCUGUAGG; MIWI and MILI are mouse PIWI proteins and EfPiwi is from a freshwater sponge; tags in brackets are library labels; higher = faster piRNA-guided slicing of the target
# Details: auxiliary factor: 500 nM mouse GTSF1
# How it was run: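 A transcribed, DNA-blocked target RNA library […] was incubated at 33 °C for 0–8 or 0–960 min with 1 nM active affinity-purified piRISC carrying one synthetic guide, in HEPES–potassium acetate buffer with or without 500 nM GTSF1 partner protein. Uncleaved targets were then sequenced and normalised to depth and to weakly complementary targets. Data from three trials were pooled, with k3 capped at 0.0001 min^-1, and a burst-and-steady-state fit yielded the pre-steady-state cleavage rate.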
# 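Note: 1 nM active piRISC with 0.1 nM target library at 33 °C single turnover.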
row,Sequence,pre-steady-state target cleavage rate
1,UCCUGGAUCACGUUGCAUAGUAUUUACAAA,0.0591 ± 0.015
2,UCCUGGAUGUGCUACCAUAGUAUUUAGAAA,0.00379 ± 0.0038
3,UCCUGGAUCAGCUUGCAUUGUAUUUUCAAA,0.00931 ± 0.0046
4,UCCUGGAUCAGCUUGGUUAGUAUUUAGAAA,0.0485 ± 0.016
5,UCCUGGAUGUGCUUGCAUAGUAAAUAGUAA,0.0121 ± 0.0056
6,UCCUGGAUGUCCUUGCAUAGUAUUUACUAA,0.0464 ± 0.011
7,UCCUGGAUGUCCUUGCUAUGUAUUUAGUAA,0.00762 ± 0.0042
8,UCCUGGAUGACGUUGCAUAGUAUUUACAAA,0.0104 ± 0.0057
9,UCCUGCUACAGCUUGCAUAGUAAAUACAAA,0.0117 ± 0.006
10,UCCUGGAUGUCGAACCAUAGAAUUUAGUUA,< 0.0001
11,UCCUGGAUGUGCUUGCAUAUUAUUUAGUUA,0.0346 ± 0.0073
12,UCCUGGAUGUCGUUGCAUAGUAUUUACGUUA,0.231 ± 0.064
13,UCCUGGAUGUCGAUGCAUAGAAUUUAGUUA,0.0057 ± 0.0026
14,UCCUGGUUGUGCUUGCAUAGUAUUUACAAA,0.00786 ± 0.0048
15,UCCUCCUACAGCAACCAUAGUAUUUAGUAA,0.255 ± 0.043
16,UCCUGGAUGUCCUUGCAUAGCAUUUAGUUA,0.0257 ± 0.0079
17,UCCUGGAUGUCCUACGAUAGUAUUUAGUUA,0.007 ± 0.004
18,UCCUCCUACAGCUUGCUAAGUAUUUAGUAA,0.0708 ± 0.013

row,Sequence,pre-steady-state target cleavage rate
1,UCCUGGAUGUGCUUGCAUGUAUUUAGUUA,0.00502 ± 0.0043
2,UCCUCCAUGAGCUUGCAUAGUAUUUUCAAA,0.0168 ± 0.0069
3,UCCUGGAUGUGCUUGCAUAGUUUAUAGUUA,0.00502 ± 0.0041
4,UCCUGGAUCAGCUUGCAUAGUAUUAUCUUA,0.0326 ± 0.0079
5,UCCUGGAUGUCGAUGCAUAGUAUAUUGUUA,0.0249 ± 0.008
6,UCCUGGAUCUGCUUGCAUAGAAUUUAGUUA,0.0261 ± 0.0069
7,UCCUCCUAGUGCUUGCAUAGUAUUUUCAAA,0.0158 ± 0.0057
8,UCCUCCUACAGCUUGCAAUCUAUUUAGAAA,0.0218 ± 0.007
9,UCCUGCUACAGCAAGCAUAGUAUUUAGAAA,0.217 ± 0.052
10,UCCUGGAUGUCCUUGCAUAGUAUUGAGUUA,0.0563 ± 0.019
11,UCCUCCUACAGCUUGCAUACUAUAUAGUUA,0.0619 ± 0.015
12,UCCUGGAUGUCGAUGCAUAAUAUUUAGUUA,0.0556 ± 0.013
13,UCCUGGAUGUGCUUGCAAUAGUAUUUAGUUA,0.00398 ± 0.0037
14,UCCUGGAACACCUUGCAUAGUAUUUAGUAA,0.17 ± 0.022
15,UCCUGCUACAGCUUGCAUAGUAUAAACAAA,0.0722 ± 0.022
16,UCCUGGAUGUCCUUGCCAUAGUAUUUAGUUA,0.00783 ± 0.0048
17,UCCUGGAUGUCGAAGCGUAGUAUUUAGUUA,0.00313 ± 0.0025
18,UCCUGGAUCAGCUUCCAUAGUAAUUAGUUA,0.00494 ± 0.004

# Same assay, conditions: auxiliary factor: none (no GTSF1)
row,Sequence,pre-steady-state target cleavage rate
1,UCCUGGAUGUCGAACGUUUGUAUUUAGUAA,< 0.0001
2,UCCUGGAUGUCGAACCAUAGUAUUUUGUAA,< 0.0001
3,UCCUGGAUGUCGAACGUUACUAUUAAGUUA,< 0.0001
4,UCCUGGAUGUCGAACGAUAGUAUGUUAGUUA,< 0.0001
